Among the test systems are T-47D breast; BT-549 breast; MDA-MB-435 melanoma; SW-620 colon; MCF7 breast; HCT-116 colon; HCC-2998 colon; KM12 colon.
Test in all cases: NCI-60 one-dose screen, 48 h (100 = growth as untreated, 0 = no growth, -100 = all killed)
Settings in all cases: 10 µM unless noted

This is part of a sample that, as a whole, favours compounds with a hit. Of some 83,000 tested, about 20% had one in any assay.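 Single-dose data. Exposure time 48 hours. Values below 10 considered active.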 A number with no mark means an inactive call. Active and inactive are the calls of the source.

With `COc1ccc2c(c1)c(-c1noc(C(=O)c3cn(C)c4ccc(Br)cc34)n1)cn2C`, the growth was 90% with T-47D breast; 99.3% in the test on BT-549 breast; 114% with MDA-MB-435 melanoma; 105% in the test on SW-620 colon; 93% with MCF7 breast; 92.4% with HCT-116 colon. In addition, the figures for the growth in the test on HCC-2998 colon and in the test with KM12 colon were 100% and 106%, respectively.
In the case of `CC[C@@H](C(=O)[C@@H](C)[C@@H](O)[C@H](C)[C@@H]1O[C@@H]([C@@H](CC)C(=O)NCCc2ccc(F)cc2)CC[C@@H]1C)C1O[C@]2(C=CC(=O)[C@]3(CC[C@@](C)([C@H]4CC[C@](O)(CC)[C@H](C)O4)O3)O2)[C@H](C)C[C@@H]1C` (stereo not given in full), the growth in the test on T-47D breast is 15%; in the test on BT-549 breast, 54.1%; in the test on MDA-MB-435 melanoma, 39.3%; in the test on SW-620 colon it was 40.4%; in the test on MCF7 breast, 18.4%; in the test on HCT-116 colon, 16.9%. Further, the results for the growth with HCC-2998 colon and in the test with KM12 colon were 63.8% and 42.6%, respectively.
As for `C=C(CNCCc1ccc(O)cc1)[C@@H]1CC[C@]2(CO)CC[C@]3(C)[C@H](CC[C@@H]4[C@@]5(C)CCC(NCCO)C(C)(C)[C@@H]5CC[C@]43C)[C@@H]12` (stereo not given in full), the growth with T-47D breast is -64.2% (active); with BT-549 breast it was -68.1% (active); in the test on MDA-MB-435 melanoma it was -92.1% (active); in the test on SW-620 colon it was -82.4% (active); in the test on MCF7 breast it was -72.3% (active); with HCT-116 colon, -92.5% (active). Also, the growth in the test with HCC-2998 colon was -84.3% (active); in the test on KM12 colon it was -25.8% (active).
Turning to `N#Cc1nn(-c2cc(=O)[nH]c3ccc(Cl)cc23)c(N)c1C#N`, the growth in the test with T-47D breast is 67.2%; in the test on BT-549 breast, 87.9%; in the test on MDA-MB-435 melanoma, 125%; in the test with SW-620 colon, 91.1%; with MCF7 breast, 100%; with HCT-116 colon, 84.4%. The growth with HCC-2998 colon was 92.7%; in the test with KM12 colon it was 106%.
Consider `O=[N+]([O-])c1ccc(N/N=C(/C(=N/Nc2ccc([N+](=O)[O-])cc2)c2ccccc2)c2ccccc2)cc1`, for which the growth with T-47D breast was 88.8%; in the test on BT-549 breast, 102%; in the test with MDA-MB-435 melanoma, 86.4%; in the test with SW-620 colon, 47.6%; with MCF7 breast, 60.2%; in the test with HCT-116 colon, 51.7%. For the same compound, the growth in the test with HCC-2998 colon is 105%; in the test with KM12 colon, 106%.
Turning to `Oc1c(Cl)cc(Cl)c2ccc(Cn3cc(-c4cc(C(F)(F)F)cc(C(F)(F)F)c4)nn3)nc12`, the growth was 33.7% in the test on T-47D breast; 66% in the test with BT-549 breast; 43.5% in the test with MDA-MB-435 melanoma; 4.61% (active) in the test with SW-620 colon; 21.2% with MCF7 breast; 1.78% (active) in the test with HCT-116 colon. For the same compound, the growth was 101% in the test with HCC-2998 colon and 102% in the test on KM12 colon.
With `CC(=O)Cc1nsc(NC(=O)c2cc(-c3cc(Cl)cc(Cl)c3)oc2C)n1`, the growth in the test on T-47D breast was 88.1%; in the test on BT-549 breast, 98.1%; in the test on MDA-MB-435 melanoma it was 101%; in the test with SW-620 colon, 101%; in the test on MCF7 breast, 97.4%; in the test on HCT-116 colon, 107%. For the same compound, the values for the growth in the test with HCC-2998 colon and with KM12 colon were 99.9% and 103%, respectively.
Regarding `O=C(Cc1ccccc1)Nc1nc(O)c(/C=C2\C(=O)C=Cc3ccccc32)s1`, the growth in the test on T-47D breast was 90%; with BT-549 breast, 98.9%; with MDA-MB-435 melanoma, 101%; in the test with SW-620 colon it was 95.7%; in the test on MCF7 breast, 101%; in the test with HCT-116 colon it was 90.1%. In addition, the growth in the test on HCC-2998 colon is 110%; with KM12 colon, 106%.
As for `O=C1/C(=C/c2ccccc2Br)COc2ccc(O)c(O)c21`, the growth in the test with T-47D breast was -7.17% (active); in the test on BT-549 breast, 14.7%; in the test with MDA-MB-435 melanoma it was 2.78% (active); in the test with SW-620 colon, 5.6% (active); in the test on MCF7 breast it was 20.9%; with HCT-116 colon, -3.23% (active). The growth in the test on HCC-2998 colon was 44.2%; in the test on KM12 colon, -7.57% (active).
Regarding `CN1C(=O)/C(=C/c2ccc(C(=O)Nc3ncc(Cc4ccc(Cl)cc4)s3)cc2)SC1=S`, the growth is 37.8% in the test with T-47D breast; 46.7% in the test on BT-549 breast; -32% (active) with MDA-MB-435 melanoma; 28.9% in the test with SW-620 colon; 55.5% in the test with MCF7 breast; 24.2% with HCT-116 colon. For the same compound, the growth is 59.3% with HCC-2998 colon and 21.1% in the test on KM12 colon.
As for `O=C1c2cccnc2C(=O)c2c1c(C(=O)NCCn1ccnc1)c1ccccn21`, the growth in the test on T-47D breast was 24.2%; with BT-549 breast it was 45.8%; in the test with MDA-MB-435 melanoma, -84.2% (active); with SW-620 colon, 12.9%; in the test with MCF7 breast, 0.25% (active); with HCT-116 colon, -8.04% (active). In addition, the growth with HCC-2998 colon is 22.4%; in the test on KM12 colon it was 31.3%.
Regarding `O=C1c2ccc3c4ccc5c6c(ccc(c7ccc(c2c37)C(=O)N1CCC[P+](c1ccccc1)(c1ccccc1)c1ccccc1)c64)C(=O)N(CCC[P+](c1ccccc1)(c1ccccc1)c1ccccc1)C5=O`, the growth in the test with T-47D breast is 41.1%; in the test with BT-549 breast, 74%; in the test with MDA-MB-435 melanoma, 0.931% (active); in the test with SW-620 colon it was 24.5%; in the test on MCF7 breast it was 37.1%; with HCT-116 colon, 46%. In addition, the values for the growth in the test on HCC-2998 colon and with KM12 colon were 25.5% and 10.5%, respectively.
`COc1cc(OC)c2sc(-c3ccc(-n4cncc4-c4ccc(OC)c(OC)c4)cc3)nc2c1`: the growth in the test on T-47D breast is 29.7%; with BT-549 breast, 44.5%; in the test on MDA-MB-435 melanoma, 53.3%; with SW-620 colon it was 55.7%; in the test on MCF7 breast, 44.5%; in the test with HCT-116 colon it was 40.8%. In addition, the growth in the test on HCC-2998 colon is 76.4%; with KM12 colon it was 52.8%.
In the case of `COc1ccc(C2=Nc3c/c(=C\c4c(O)[nH]c5ccc(Cl)cc45)ccc3=N2)cc1`, the growth in the test on T-47D breast is 53.7%; with BT-549 breast it was 35.3%; with MDA-MB-435 melanoma, -68.5% (active); in the test on SW-620 colon, 5.99% (active); with MCF7 breast, 0.287% (active); in the test on HCT-116 colon it was 33.6%. The results for the growth in the test with HCC-2998 colon and in the test with KM12 colon were 35.5% and 17.1%, respectively.
On to `CCn1cc(C(=O)N/N=C/c2cccs2)c(=O)c2cc(F)c(N3CCNC(C)C3)c(F)c21` (stereo not given), for which the growth in the test on T-47D breast was 77.8%; in the test on BT-549 breast, 61.6%; in the test with MDA-MB-435 melanoma, 92.2%; in the test on SW-620 colon, -16.8% (active); in the test on MCF7 breast, -77.4% (active); with HCT-116 colon, 94.5%. For the same compound, the growth was 28.6% in the test with HCC-2998 colon and 83.5% in the test on KM12 colon.

Values taken from PubChem BioAssay (NCI).
